PubChem BioAssay
The other results are listed elsewhere or left out. The source made the active and inactive calls.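 Rule for the calls, unless noted: active = activation above the mean of DMSO-only control wells plus 3 SD (cut at about 18% in these data); inactive = the rest.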

Experiments:
[1] = biological target: Neuropeptide Y receptor type 2 (Homo sapiens) (UniProt P49146); test: human Y2 receptor positive modulation or activation – cell-based, confirmation (AID 1539; in the data active = activation above about 33%); conditions: cell-based NPY-Y2 potentiator/agonist assay; at 3.6 µM; hits give high values
Neuropeptide Y receptor type 2 (Homo sapiens), sequence (P49146 whole entry, looked up): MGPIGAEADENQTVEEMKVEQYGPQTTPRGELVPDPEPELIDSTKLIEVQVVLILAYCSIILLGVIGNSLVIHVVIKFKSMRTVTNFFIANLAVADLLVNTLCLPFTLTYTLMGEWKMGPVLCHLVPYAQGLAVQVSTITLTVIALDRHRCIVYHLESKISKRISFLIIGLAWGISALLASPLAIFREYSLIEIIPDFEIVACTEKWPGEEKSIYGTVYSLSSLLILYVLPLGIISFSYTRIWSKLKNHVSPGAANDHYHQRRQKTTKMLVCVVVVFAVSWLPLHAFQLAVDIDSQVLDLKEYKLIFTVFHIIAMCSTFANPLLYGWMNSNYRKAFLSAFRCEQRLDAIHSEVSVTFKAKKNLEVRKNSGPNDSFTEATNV

[2] = biological target: Neuropeptide Y receptor type 1 (Homo sapiens) (UniProt P25929); test: human Y1 receptor positive modulation or activation – cell-based, fluorescence, counter-screen for NPY-Y2 potentiator project (AID 1651; in the data active = activation above about 45%;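 note: cells stimulated with submaximal NPY then isoproterenol with phosphodiesterase inhibitor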); conditions: Y1 HEK293-CNG cells, membrane potential fluorescence; at 3.6 µM; hits give high values
Neuropeptide Y receptor type 1 (Homo sapiens), sequence (P25929 whole entry, looked up): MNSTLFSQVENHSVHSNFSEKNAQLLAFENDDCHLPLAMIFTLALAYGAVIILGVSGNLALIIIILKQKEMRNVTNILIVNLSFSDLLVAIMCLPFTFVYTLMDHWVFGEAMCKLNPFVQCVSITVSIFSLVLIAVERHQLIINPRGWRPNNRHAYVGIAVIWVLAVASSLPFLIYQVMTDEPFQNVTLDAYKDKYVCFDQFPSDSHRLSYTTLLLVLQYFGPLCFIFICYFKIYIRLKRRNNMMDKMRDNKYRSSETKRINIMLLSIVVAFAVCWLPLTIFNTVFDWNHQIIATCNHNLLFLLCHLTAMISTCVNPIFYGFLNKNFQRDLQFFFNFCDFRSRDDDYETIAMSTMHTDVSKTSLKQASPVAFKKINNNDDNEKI

[3] = biological target: Neuropeptide Y receptor type 1 (Homo sapiens) (UniProt P25929); test: human Y1 receptor agonism, CNGC membrane potential – cell-based, fluorescence, selectivity assay for NPY-Y2 potentiator project (AID 1702); conditions: HEK293 Y1-CNGC, at 3.6 µM, hits give high values;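 note: cells stimulated with 1 µM isoproterenol plus the PDE inhibitor Ro 20-1724; 0% = isoproterenol with DMSO and no NPY and 100% = 40 nM NPY; Y1 agonists lower the membrane potential dye signal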
[4] = blockers of isoproterenol-driven CNG channel signal – cell-based, HEK293-CNG parental, membrane potential fluorescence, counter-screen for NPY-Y2 potentiator project (AID 1703;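 active = inhibition above the control-well mean plus 3 SD of those wells, cut at about 22% in these data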;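 note: 0% = DMSO with isoproterenol and 100% = DMSO without isoproterenol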); conditions: isoproterenol cAMP, at 3.6 µM, hits give high values
[5] = biological target: Neuropeptide Y receptor type 2 (Homo sapiens) (UniProt P49146); test: agonism at human Y2 receptor without NPY – cell-based, fluorescence, counter-screen for NPY-Y2 potentiator project (AID 1710;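 active = activation above the mean of solvent-only control wells plus 3 SD, cut at about 10% in these data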;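 note: cells stimulated by isoproterenol with no NPY added so direct agonism is tested; 0% = DMSO with isoproterenol alone and 100% = NPY at EC100 plus isoproterenol; agonism lowers probe fluorescence through less cAMP and CNG channel opening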); conditions: HEK293 Y2/CNGC cells, membrane potential fluorescence, agonist mode; at 3.6 µM; hits give high values
[6] = biological target: Sphingosine 1-phosphate receptor 4 (Homo sapiens) (UniProt O95977); test: blockers of human S1P4 signalling – cell-based, confirmation (AID 1524; in the data active = inhibition above about 30%); conditions: S1P4-expressing cell line, antagonist mode, reporter read-out; at 4.98 µM; hits give high values
[7] = biological target: Sphingosine 1-phosphate receptor 1 (Homo sapiens) (UniProt P21453); test: blockade of human S1P1 receptor – cell-based, counter-screen for S1P4 antagonist project (AID 1564; in the data active = inhibition above about 40%;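 note: receptor stimulated with S1P near its EC80; 0% = agonist stimulated wells and 100% = vehicle only wells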); conditions: cell-based S1P1 antagonist counterscreen, at 4.98 µM, hits give high values
Sphingosine 1-phosphate receptor 1 (Homo sapiens), sequence (P21453 whole entry, looked up, the tested form may be a part): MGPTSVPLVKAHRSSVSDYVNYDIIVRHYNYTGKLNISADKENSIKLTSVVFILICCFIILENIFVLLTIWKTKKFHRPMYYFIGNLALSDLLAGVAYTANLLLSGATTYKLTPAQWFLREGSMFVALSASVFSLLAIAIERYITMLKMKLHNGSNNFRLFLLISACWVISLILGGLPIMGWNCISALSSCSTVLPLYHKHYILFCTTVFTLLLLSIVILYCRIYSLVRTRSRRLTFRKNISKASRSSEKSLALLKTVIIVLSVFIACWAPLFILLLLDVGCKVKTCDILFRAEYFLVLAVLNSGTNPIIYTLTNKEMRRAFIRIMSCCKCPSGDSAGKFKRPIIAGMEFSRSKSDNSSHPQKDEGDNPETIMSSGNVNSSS

[8] = biological target: Nuclear receptor coactivator 3 (Homo sapiens) (UniProt Q9Y6Q9); test: NCOA3 GAL4-fusion reporter inhibition – cell-based, luminescence, quadruplicate, confirmation (AID 588792;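 active = mean inhibition over 43.08%, the solvent-only control mean plus 3 SD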;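 note: 0% = DMSO treated cells and 100% = gossypol at 36 µM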); conditions: HEK293 GAL4-SRC3 luciferase reporter, at 3.6 µM, hits give high values
Nuclear receptor coactivator 3 (Homo sapiens), sequence (Q9Y6Q9 whole entry, looked up, the tested form may be a part): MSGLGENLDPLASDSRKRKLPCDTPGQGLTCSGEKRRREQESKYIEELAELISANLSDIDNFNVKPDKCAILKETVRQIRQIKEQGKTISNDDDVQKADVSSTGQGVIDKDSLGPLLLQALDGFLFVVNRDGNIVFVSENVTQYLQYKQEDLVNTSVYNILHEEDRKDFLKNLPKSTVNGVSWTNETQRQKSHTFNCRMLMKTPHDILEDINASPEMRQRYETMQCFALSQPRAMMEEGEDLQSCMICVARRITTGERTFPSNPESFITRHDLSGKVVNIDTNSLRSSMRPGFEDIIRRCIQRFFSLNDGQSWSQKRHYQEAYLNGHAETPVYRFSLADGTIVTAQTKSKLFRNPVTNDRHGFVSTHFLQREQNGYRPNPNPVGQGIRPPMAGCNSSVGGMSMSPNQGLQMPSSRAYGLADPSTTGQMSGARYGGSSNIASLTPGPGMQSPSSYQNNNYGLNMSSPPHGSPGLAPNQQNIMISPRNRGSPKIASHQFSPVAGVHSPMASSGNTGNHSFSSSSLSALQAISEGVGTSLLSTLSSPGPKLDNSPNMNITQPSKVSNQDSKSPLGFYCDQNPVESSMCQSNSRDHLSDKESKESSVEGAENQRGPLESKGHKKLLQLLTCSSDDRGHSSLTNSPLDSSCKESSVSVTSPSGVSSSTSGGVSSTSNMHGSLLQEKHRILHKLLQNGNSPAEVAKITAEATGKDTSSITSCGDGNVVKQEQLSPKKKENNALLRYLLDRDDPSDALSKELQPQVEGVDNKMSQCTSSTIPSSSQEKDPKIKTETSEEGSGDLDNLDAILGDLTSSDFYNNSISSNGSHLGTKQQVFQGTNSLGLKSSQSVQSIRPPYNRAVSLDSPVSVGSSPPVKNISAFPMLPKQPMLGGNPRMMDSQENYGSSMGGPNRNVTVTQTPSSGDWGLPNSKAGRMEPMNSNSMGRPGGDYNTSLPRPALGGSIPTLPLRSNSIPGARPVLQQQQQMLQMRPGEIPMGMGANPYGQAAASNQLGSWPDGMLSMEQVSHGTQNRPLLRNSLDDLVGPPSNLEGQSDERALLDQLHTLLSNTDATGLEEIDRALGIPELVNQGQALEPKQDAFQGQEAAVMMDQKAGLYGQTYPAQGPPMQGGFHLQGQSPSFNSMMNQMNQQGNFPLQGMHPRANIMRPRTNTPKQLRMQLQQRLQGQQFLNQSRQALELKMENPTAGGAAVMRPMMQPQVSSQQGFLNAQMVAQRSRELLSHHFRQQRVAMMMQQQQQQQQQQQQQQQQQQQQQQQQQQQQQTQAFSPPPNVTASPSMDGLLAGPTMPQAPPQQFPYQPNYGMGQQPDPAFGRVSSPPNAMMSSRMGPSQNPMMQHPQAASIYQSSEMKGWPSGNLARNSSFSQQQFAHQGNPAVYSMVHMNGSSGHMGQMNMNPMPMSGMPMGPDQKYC

[9] = tested on: transactivating tegument protein VP16 (Human herpesvirus 1), Gal4-VP16 luciferase reporter; test: repression of VP16-driven luciferase reporter – cell-based, luminescence, high throughput, counter-screen for SRC3 inhibitor project (AID 588794; in the data active = inhibition above about 30%); conditions: mammalian cells, at 3.6 µM, hits give high values
[10] = biological target: Nuclear receptor coactivator 1 (Homo sapiens) (UniProt Q15788); test: NCOA1 GAL4-fusion reporter inhibition – cell-based, luminescence, quadruplicate, confirmation (AID 588820;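 active = mean inhibition above 46.68%, the untreated control wells mean plus 3 SD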;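 note: 0% = DMSO wells and 100% = gossypol 36 µM treated wells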); conditions: HEK293 GAL4-SRC1 luciferase reporter, at 3.6 µM, hits give high values
Nuclear receptor coactivator 1 (Homo sapiens), sequence (Q15788 whole entry, looked up, the tested form may be a part): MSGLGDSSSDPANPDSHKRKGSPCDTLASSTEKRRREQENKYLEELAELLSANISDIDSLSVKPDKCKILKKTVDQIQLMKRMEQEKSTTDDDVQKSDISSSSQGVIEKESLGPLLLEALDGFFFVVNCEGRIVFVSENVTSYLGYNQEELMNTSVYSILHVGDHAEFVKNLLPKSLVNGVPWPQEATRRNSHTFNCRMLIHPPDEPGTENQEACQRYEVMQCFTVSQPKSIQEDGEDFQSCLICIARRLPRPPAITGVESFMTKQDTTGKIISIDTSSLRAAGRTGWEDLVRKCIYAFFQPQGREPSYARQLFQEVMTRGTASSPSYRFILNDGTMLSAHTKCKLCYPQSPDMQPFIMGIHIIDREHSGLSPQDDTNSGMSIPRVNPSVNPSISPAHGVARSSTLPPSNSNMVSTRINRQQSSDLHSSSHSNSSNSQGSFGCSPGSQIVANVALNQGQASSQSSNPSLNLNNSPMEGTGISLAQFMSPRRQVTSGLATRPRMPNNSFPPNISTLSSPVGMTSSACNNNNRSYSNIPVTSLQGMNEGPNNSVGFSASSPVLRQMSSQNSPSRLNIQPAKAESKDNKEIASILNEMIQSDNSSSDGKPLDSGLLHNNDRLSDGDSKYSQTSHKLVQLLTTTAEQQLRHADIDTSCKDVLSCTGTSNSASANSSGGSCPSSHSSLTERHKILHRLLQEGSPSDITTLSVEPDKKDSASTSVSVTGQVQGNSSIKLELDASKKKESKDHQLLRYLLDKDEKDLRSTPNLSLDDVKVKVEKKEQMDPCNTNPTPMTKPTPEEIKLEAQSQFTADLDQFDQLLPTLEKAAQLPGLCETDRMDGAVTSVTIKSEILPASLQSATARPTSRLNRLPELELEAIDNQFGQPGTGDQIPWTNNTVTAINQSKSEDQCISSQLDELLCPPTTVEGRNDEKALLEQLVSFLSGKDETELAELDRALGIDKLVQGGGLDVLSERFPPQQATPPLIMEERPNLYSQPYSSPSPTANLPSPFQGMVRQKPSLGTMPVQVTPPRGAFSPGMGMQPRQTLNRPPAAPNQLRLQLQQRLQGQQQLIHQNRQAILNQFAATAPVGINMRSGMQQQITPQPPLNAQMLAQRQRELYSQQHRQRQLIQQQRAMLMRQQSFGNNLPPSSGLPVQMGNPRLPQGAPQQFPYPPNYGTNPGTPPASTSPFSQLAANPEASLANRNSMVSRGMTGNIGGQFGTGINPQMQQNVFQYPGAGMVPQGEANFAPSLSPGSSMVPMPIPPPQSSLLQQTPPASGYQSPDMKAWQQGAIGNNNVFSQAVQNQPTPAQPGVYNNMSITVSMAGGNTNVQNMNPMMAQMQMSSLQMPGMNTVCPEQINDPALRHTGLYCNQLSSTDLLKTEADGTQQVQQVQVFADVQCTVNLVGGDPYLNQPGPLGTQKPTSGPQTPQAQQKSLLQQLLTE

[11] = repression of VP16-driven luciferase reporter – cell-based, luminescence, high throughput, counter-screen for SRC1 inhibitor project (AID 588824; in the data active = inhibition above about 25%); conditions: cell-based VP16 transactivation luciferase luminescence; at 3.6 µM; hits give high values
[12] = suppression of KLF5 promoter-driven luciferase – DLD-1 cells, luminescence, confirmation (AID 1834;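 active = inhibition above a set limit taken from the earlier primary screen, cut at about 63% in these data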;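 note: 0% = DMSO wells and 100% = LY294002 at 200 µM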); conditions: DLD-1 KLF5 promoter firefly luciferase reporter, at 4 µM, hits give high values
[13] = IEC-6 intestinal cell killing – luminescence, triplicate, cytotoxicity control for KLF5 inhibitor project (AID 1905; in the data active = inhibition above about 23%;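 note: cells exposed to compounds for 48 hours before viability read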); conditions: IEC-6 rat intestinal cells, viability luminescence; at 4 µM; hits give high values
[14] = biological target: Bcl-2-like protein 1 (Homo sapiens) (UniProt Q07817); test: Bcl-xL BH3-peptide displacement, hit confirmation – biochemical, fluorescence polarization, counter-screen for MCL1 inhibitor project (AID 2166;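 active = inhibition above a cutoff equal to the mean inhibition of all tested compounds plus 3 SD, cut at about 30% in these data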); conditions: GST-Bcl-xL / FITC-Bim BH3 peptide FP binding; at 10.9 µM; hits give high values
Bcl-2-like protein 1 (Homo sapiens), sequence (Q07817 whole entry, looked up): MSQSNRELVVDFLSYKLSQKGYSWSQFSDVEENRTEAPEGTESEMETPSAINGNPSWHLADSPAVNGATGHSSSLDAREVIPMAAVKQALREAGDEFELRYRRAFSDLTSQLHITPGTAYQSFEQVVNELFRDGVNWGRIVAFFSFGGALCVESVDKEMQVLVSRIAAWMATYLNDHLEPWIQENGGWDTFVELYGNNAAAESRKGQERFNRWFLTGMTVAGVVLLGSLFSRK

[15] = biological target: Induced myeloid leukemia cell differentiation protein Mcl-1 (Homo sapiens) (UniProt Q07820); test: MCL1-BIM peptide interaction disruptors – biochemical, fluorescence polarization, triplicate, confirmation (AID 2168;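 active = inhibition above the average of all tested compounds plus 3 SD, cut at about 40% in these data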;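 note: 0% = DMSO wells and 100% = unlabeled Bim-BH3 control peptide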); conditions: GST-MCL1 / FITC-Bim-BH3 fluorescence polarization; at 10.9 µM; hits give high values
[16] = StAR promoter reporter inhibitors, counter-screen for LRH-1 inverse agonist project, cell-based, luminescence, high throughput (AID 651611; in the data active = inhibition above about 28%); conditions: StAR promoter luciferase reporter counterscreen, at 3.6 µM, hits give high values
[17] = biological target: Nuclear receptor subfamily 5 group A member 2 (Homo sapiens) (UniProt O00482); test: NR5A2 activity suppression in reporter cells – cell-based, luminescence, confirmation (AID 651613; in the data active = inhibition above about 42%;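 note: HEK293T cells co-transfected with LRH-1 and StAR promoter luciferase reporter; 0% = vehicle wells and 100% = parental cells lacking receptor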); conditions: cell-based LRH-1 luciferase reporter, inverse agonism; at 3.6 µM; hits give high values
Nuclear receptor subfamily 5 group A member 2 (Homo sapiens), sequence (O00482 whole entry, looked up): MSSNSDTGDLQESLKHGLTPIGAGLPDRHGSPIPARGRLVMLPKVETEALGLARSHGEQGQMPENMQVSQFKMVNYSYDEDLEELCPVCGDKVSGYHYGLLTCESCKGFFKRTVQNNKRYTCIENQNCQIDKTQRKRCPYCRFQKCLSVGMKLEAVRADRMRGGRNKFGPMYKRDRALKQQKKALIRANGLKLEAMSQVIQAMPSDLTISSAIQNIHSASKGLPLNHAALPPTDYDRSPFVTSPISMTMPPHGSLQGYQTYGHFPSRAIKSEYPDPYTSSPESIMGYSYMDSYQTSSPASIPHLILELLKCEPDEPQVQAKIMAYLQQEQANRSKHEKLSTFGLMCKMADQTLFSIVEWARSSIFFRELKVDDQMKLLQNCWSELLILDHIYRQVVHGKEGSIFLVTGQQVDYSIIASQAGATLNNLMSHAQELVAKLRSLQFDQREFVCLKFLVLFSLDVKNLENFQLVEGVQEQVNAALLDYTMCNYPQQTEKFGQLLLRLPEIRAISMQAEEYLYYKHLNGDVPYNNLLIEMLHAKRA

[18] = biological target: Steroidogenic factor 1 (Homo sapiens) (UniProt Q13285); test: inverse agonism at SF1 nuclear receptor – cell-based, luminescence, high throughput, counter-screen for LRH-1 inverse agonist project (AID 651614; in the data active = inhibition above about 44%;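 note: cells cotransfected with StAR promoter reporter and SF1 expression vector; 0% = vehicle on cells with receptor and 100% = vehicle on cells lacking receptor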); conditions: cell-based SF1 luciferase reporter, at 3.6 µM, hits give high values
[19] = compounds suppressing VP16-driven luciferase signal – cell-based, luminescence, high throughput, counter-screen for LRH-1 inverse agonist project (AID 651615; in the data active = inhibition above about 33%); conditions: Gal4-VP16 luciferase reporter cells, at 3.6 µM, hits give high values
[20] = VP16-driven transactivation reporter suppression – cell-based, luminescence, HEK293, counter-screen for COUP-TFII antagonist project (AID 687007; in the data active = inhibition above about 13%); conditions: HEK293 Gal4-VP16 luciferase reporter, at 8.5 µM, hits give high values
[21] = biological target: COUP transcription factor 2 (Homo sapiens) (UniProt P24468); test: retest of COUP-TFII reporter suppressors – cell-based, luciferase reporter, HEK293, triplicate, confirmation (AID 687008;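 active = mean inhibition over three repeats above a set limit taken from the earlier primary screen, cut at about 38% in these data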;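 note: 100% = cells given the luciferase reporter alone without the COUP-TF2 vector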); conditions: HEK293 NGFI-A luciferase reporter, luminescence; at 8.5 µM; hits give high values

Cc1ccc(CCNC(=O)C2CCN(S(=O)(=O)N3CCCC3)CC2)cc1
inactive: activation [1] -1.21% | activation [2] -6.28% | activation [3] -10.2% | inhibition [4] -4.94% | activation [5] -8.83%

CC1CC2=C(CC1/C=N/NC(N)=S)C(C)(C)CCC2 (stereo unspecified)
active: inhibition [6] 67.8% | inhibition [8] 50.9% | inhibition [9] 30.1% | inhibition [11] 33.7%
inactive: inhibition [7] 7.02% | inhibition [10] 32.9%

N/C(=N\S(=O)(=O)c1cc(C(F)(F)F)cc(C(F)(F)F)c1)c1cccs1
active: inhibition [4] 25.6% | activation [5] 23.1%
inactive: activation [1] 20.3% | activation [2] 29.6% | activation [3] 15.7%

Cc1ccc(/C=N/NC(=O)COc2ccccc2-c2ccccc2)cc1
active: inhibition [12] 85.4% | inhibition [13] 74.2%
inactive: inhibition [14] -0.45% | inhibition [15] -3.63%

CSc1nc(N(C)NC(=O)c2cccc(C)c2)c2ccccc2n1
active: inhibition [12] 88.7% | inhibition [13] 73.4%

CN(C)c1ccc(CNC2C3CC4CC(C3)CC2C4)cc1 (stereo unspecified)
inactive: activation [1] 7.01% | activation [2] -7.77% | activation [3] -11.2% | inhibition [4] 5.13% | activation [5] -2.65%

CCOC(=O)CSC1=C(C#N)C(c2sccc2C)CC(=O)N1 (stereo unspecified)
active: inhibition [12] 63.3% | inhibition [13] 57.3%

CC(=O)c1ccc2c(c1)OCCOCCOc1ccc(C(C)=O)cc1OCCOCCO2
active: activation [3] 36.5% | inhibition [4] 22.4% | activation [5] 26.6%
inactive: activation [1] 19.6% | activation [2] 25.9%

C[C@@H]1C[C@@H]2O[C@H]2/C=C\C=C\C(=O)Cc2c(Cl)c(O)cc(O)c2C(=O)O1
active: inhibition [12] 67.1% | inhibition [13] 38% | inhibition [8] 62.2% | inhibition [9] 74.4% | inhibition [11] 72% | inhibition [16] 55.7% | inhibition [17] 68.5% | inhibition [18] 56.9% | inhibition [19] 79.3% | inhibition [20] 64.3% | inhibition [21] 68%
inactive: inhibition [10] -17.6%
